“And” between values parts separate entries of the source, which are not always exact repeats. Equal entries are not always repeated. Screen size: about 290,000 compounds; about 3,500 (1.2%) were called active.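 The calls were made as follows: active = inhibition above the campaign mean inhibition over all tested compounds plus 3 SD (cut at about 28% in these data); inactive = the rest.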 The full list was thinned out, with actives kept by preference.

In the assay the test system is M18 aspartyl aminopeptidase (Plasmodium falciparum 3D7). Kind of assay: PfM18AAP inhibitors, malaria aminopeptidase, primary screen, biochemical, QFRET, recombinant enzyme (AID 1822).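 Also: 0% = plate median of test compound wells and 100% = 2 mM ZnCl2.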 As to conditions: H-Glu-NHMec fluorogenic cleavage, at 7.35 µM, hits give high values.
With `C=CCn1c(SCc2ccccc2)nc2c1c(=O)[nH]c(=O)n2C`, the inhibition is -4.12% (inactive). In the case of `COc1ccc(CN2CCN(C(=O)CCC(=O)Nc3nnc(C(C)C)s3)CC2)cc1F`, the inhibition was 0.79% (inactive). For the compound `Cc1c(OC(C)C(=O)NCC2CCC(C(=O)O)CC2)ccc2c1oc(=O)c1ccccc12` (configuration not stated), the inhibition is 5.1% (inactive). Regarding `CC(=O)c1cccc(NC(=O)C2COc3ccccc3O2)c1` (configuration not stated), the inhibition is -8.5% (inactive). As to `O=C(CSc1nc(-c2ccccc2)cs1)Nc1cccc([N+](=O)[O-])c1`, the inhibition is 1.5% (inactive). For `Cc1csc(=Nc2ccccc2)n1CCO`, the inhibition is 2.31% (inactive). In the case of `O=c1c2ccccc2ncn1/N=C/c1ccccc1` it was 1.08% (inactive).

Consider `COc1ccc(N(Cc2cc3ccc(C)cc3[nH]c2=O)S(=O)(=O)c2ccccc2)cc1`, for which the inhibition is 6.49% (inactive). Regarding `COc1ccc(N2CCN(C(=S)Nc3ccc(S(N)(=O)=O)cc3)CC2)cc1`, the inhibition is 46.7% (active). As for `CC(C)(C)C(=O)OCc1nc(-c2ccc(O)c(O)c2)cs1`, the inhibition is 58.2% (active). With `OCCN1CCN(C(=S)c2ccc(-c3ccccc3)cc2)CC1`, the inhibition is 50% (active).

With `COc1ccccc1-c1nnc(SCC(=O)Nc2cc(C)on2)o1`, the inhibition is 39.2% (active).

As to `O=C(Cc1ccccc1)Nc1c(C(=O)N2CCCCCC2)cnn1-c1ccccc1`, the inhibition is 5.1% (inactive). Turning to `COc1ccc(C(=O)Nc2c(N)nc(SCC(=O)Nc3ccc(C(C)=O)cc3)[nH]c2=O)cc1`, the inhibition is 7.68% (inactive). With `Cc1ccc(N(C(=O)CNC(=O)c2ccco2)C(C(=O)NC2CCCC2)c2ccncc2)cc1` (configuration not stated), the inhibition was 0.63% (inactive). With `CC(C)c1c(C(=O)N/N=C/c2ccccc2C(=O)O)nnn1-c1nonc1N` the figure was 2.33% (inactive); with `CC(C)(C)c1ccc(CN2C(=O)c3ccccc3S2(=O)=O)cc1`, 7.13% (inactive); with `CC(=O)c1cnc(Nc2nc(C)c3cc(C)ccc3n2)nc1C`, 1.6% (inactive). On to `O=C(N/N=C/c1coc2ccccc2c1=O)c1cc2ccccc2o1`, for which the inhibition is 36.8% (active).

On to `COc1ccc(CCN(C)C(=O)C23CC4CC(CC(Cl)(C4)C2)C3)cc1OC`, for which the inhibition was -8.52% (inactive).

As to `COc1ccc(/C=C/C(=O)Nc2cccnc2)cc1OC`, the inhibition is -3.57% (inactive). On to `CCCc1cc(=O)oc2c(C)c(OCC(=O)N3CCC(C(=O)O)CC3)ccc12`, for which the inhibition is 5.91% (inactive).

Consider `COc1ccc(CCOC(=O)CNC(=O)c2ccc(Cl)cc2Cl)cc1`, for which the inhibition was 2.28% (inactive). `COc1ccc(C(C)C)cc1S(=O)(=O)Nc1ncn[nH]1`: the inhibition is 8.59% (inactive). Take `CC(=O)N1c2ccc(S(=O)(=O)NCCC(=O)N(C)C3CCCCC3)cc2CC1C` (configuration not stated): the inhibition was 0.68% (inactive). Take `COC(=O)c1ccc(OC(=O)c2cnccn2)cc1`: the inhibition is 5.19% (inactive). For the compound `O=C(Nc1ncc([N+](=O)[O-])s1)C1COc2ccccc2O1` (configuration not stated), the inhibition is 12% (inactive). Consider `Cc1cc(C(=O)N/N=C/c2ccc(O)c([N+](=O)[O-])c2)c(C)n1-c1ccc(F)cc1`, for which the inhibition was 1.56% (inactive).

As to `O=C1CSC(=S)N1c1ccc(O)cc1`, the inhibition was 8.71% (inactive). In the case of `O=c1[nH]c2c(c(=O)n1Cc1ccccc1)CCC2` it was -7.19% (inactive); in that of `Cc1nccn1CC(=O)N/N=C/c1ccc(O)c(O)c1`, 59.7% (active). In the case of `CC(C)=CCN1CCN(CCCc2ccccc2)CC1CCO` (configuration not stated) it was -4.62% (inactive). `O=C(/C=C/Nc1ccccc1OC(F)(F)F)C(F)(F)F`: the inhibition is -3.52% (inactive). In the case of `Cc1cc(N/N=C/c2ccccc2F)c2ccccc2n1`, the inhibition was 3.64% (inactive). Take `COC(=O)c1c(NC(=O)CCCC(=O)O)sc2c1CCCCC2`: the inhibition is 29.6% (active).

On to `COc1ccc(C(=O)NC2CC(C)(C)Cc3c2cnn3-c2ccccc2)c(OC)c1` (configuration not stated), for which the inhibition is 0.86% (inactive). In the case of `COc1ccccc1NC(=O)c1ccc2nc(N3C(=O)CCC3=O)sc2c1` it was -4.36% (inactive); in that of `Cc1ccnc(N2CCCC(C(=O)NC3CC3)C2)n1` (configuration not stated), 0.97% (inactive); in that of `Cc1cc(OCc2cc(C(=O)NCc3cc(C(C)C)no3)no2)cc(C)c1Cl`, -17.4% (inactive).

As to `Cc1cc([N+](=O)[O-])c(-c2ccc(/C=N/n3cnnc3)o2)cc1Cl`, the inhibition was 40.4% (active). For `O=C(Nc1ccc2sc3ccccc3c(=O)c2c1)c1ccccc1Cl`, the inhibition is 3.74% (inactive).

As to `CC(=O)Nc1ccc(NC(=O)CC2CCCC2)cc1`, the inhibition is -1.31% (inactive). With `CSc1nc2ccccc2c(=O)n1Cc1ccc(F)cc1` the figure was 4.37% (inactive); with `O=C(Nc1ccc(C(=O)N2CCOCC2)cc1)Nc1cccc(C(F)(F)F)c1`, -2.75% (inactive); with `COc1cc(CC(=O)N2CCC(n3nccc3NC(=O)C3CC3)CC2)cc(OC)c1OC`, 1.44% (inactive). Consider `COc1ccc(C(=O)NNC(=O)c2cnccn2)cc1[N+](=O)[O-]`, for which the inhibition is 28.7% (active). In the case of `CCOc1ccc(C2C3=C(CCCC3=O)N(CC(=O)O)C3=C2C(=O)CCC3)cc1` it was 32.6% (active); in that of `CC1(C)CC(=O)C=C(Nc2ccccc2)C1`, -2.72% (inactive). With `CC(C)N1CCC(N2CCN(Cc3cccnc3)CC2CCO)CC1` (configuration not stated) the figure was 4.35% (inactive); with `N#Cc1ccc(C(c2ccc(C#N)cc2)n2cncn2)cc1`, 51.3% (active). Consider `CC(C)(C)NC(=O)NC(=O)COC(=O)C1c2ccccc2Oc2ccccc21`, for which the inhibition was 6.75% (inactive). In the case of `CCn1c(SCC(=O)Nc2ccc(Br)cc2)nc2sc3c(c2c1=O)CCN(C)C3` it was 7.65% (inactive); in that of `Cc1ccc(-c2n[nH]c(=S)n2/N=C/c2cc3c(cc2[N+](=O)[O-])OCO3)cc1`, 17.7% (inactive); in that of `Cc1cc(NC(=O)CSc2nc(=O)cc(N)n2-c2ccc(F)cc2)no1`, 2.27% (inactive). As for `Clc1ccc(N/N=C/c2cccs2)nn1`, the inhibition is 31.6% (active). With `O=C(COc1ccccc1Cl)N1CCCCCCC1` the figure was 5.5% (inactive); with `Cc1cc(-c2n[nH]c(=S)n2/N=C/c2ccco2)n[nH]1`, 6.34% (inactive). As for `CC(C)Cn1c(=O)c2ccccc2n2c(CCC(=O)NCc3ccccn3)nnc12`, the inhibition is -6.62% (inactive). Regarding `Cc1cc2oc(=O)cc(CN(C)Cc3ccc(OC(F)F)cc3)c2cc1Cl`, the inhibition is -5.26% (inactive).

On to `COc1cccc(N(C(=O)CNC(=O)c2ccco2)C(C(=O)NC2CCCCC2)c2cccnc2)c1` (configuration not stated), for which the inhibition was 9.7% (inactive). Turning to `CCC(C)C(NC(=O)C1CCC(=O)N1C(=O)OCc1ccccc1)C(=O)NC(C(=O)N1CCCC1C(N)=O)C(C)CC` (configuration not stated), the inhibition was 1.63% (inactive).

`COc1cccc(C(=O)NNS(=O)(=O)c2ccc(F)cc2)c1`: the inhibition is 10.3% (inactive).

On to `O=c1nc(N/N=C/c2ccco2)cn[nH]1`, for which the inhibition was 52.8% (active). In the case of `COc1cc(/C=N/Nc2nn3cnnc3c3ccccc23)cc(OC)c1OC`, the inhibition is 43.6% (active). In the case of `CN(C)c1ccc(CNC(=O)CN2C(=O)COc3ccc(S(=O)(=O)N4CCCC4)cc32)cc1`, the inhibition was 4.42% (inactive). Turning to `O=C(NCCN1CCOC1=O)C1CCC(=O)N(CCc2ccc(Cl)cc2)C1` (configuration not stated), the inhibition was -13.3% (inactive). With `O=C(CSc1ncn[nH]1)Nc1nc(-c2cccc([N+](=O)[O-])c2)cs1` the figure was 41.6% (active); with `O=C(CCC1CCN(C(=O)c2cccc(Cl)c2F)CC1)Nc1ccccc1`, 4.45% (inactive); with `O=c1[nH]c(=S)[nH]c2[nH]c(=S)[nH]c12`, 43.7% (active). On to `O=C(CCc1ccccc1)Nc1ncc([N+](=O)[O-])s1`, for which the inhibition is 4.6% (inactive). In the case of `C/C(=C\C(=O)c1ccccc1)Nc1cccc(O)c1` it was 31% (active); in that of `Cc1onc(C(=O)NN)c1-c1csc(COc2ccccc2)n1`, -8.62% (inactive). With `COc1ccc2nc(Nc3nc(-c4ccncc4)cs3)sc2c1`, the inhibition is -1.76% (inactive). In the case of `CC(C)CN(CC(C)C)CC(O)CN(c1ccccc1)S(=O)(=O)c1ccccc1[N+](=O)[O-]` (configuration not stated) it was 2.89% (inactive). Consider `Cc1c(NC(=O)Nc2ccccc2Cl)sc(=S)n1C`, for which the inhibition is 4.48% (inactive).

Take `O=C(Nc1ccc(C(=O)NCc2ccccc2Cl)cc1)C1=CSCCO1`: the inhibition is 2.51% (inactive). As to `COc1ccc(C)cc1Nc1nc(-c2c(C)[nH]c3ccccc23)cs1`, the inhibition is -5.8% (inactive). Turning to `COc1ccc(-c2csc(Nc3ccc(O)cc3)n2)cc1`, the inhibition is 28.1% (active). On to `NS(=O)(=O)c1ccc(NC(=S)N2CCCC2)cc1`, for which the inhibition was 0.47% (inactive). Take `O=C(Nc1ccccc1)Nc1nnc(COc2ccccc2F)s1`: the inhibition was -2.7% (inactive). As for `CSc1nccc(NC(=O)c2ccc(C(C)(C)C)cc2)n1`, the inhibition is -0.09% (inactive). Regarding `CN(C(=O)CC1C(=O)NCCN1Cc1ccc(F)cc1Cl)C1CCCCC1` (configuration not stated), the inhibition was -5.56% (inactive). `O=C1c2ccccc2C(=O)N1CCOc1ccc(F)cc1`: the inhibition is -6.45% (inactive). For the compound `COc1ccc(/C=C(\C#N)C(=O)ONC2=NCCCCC2)cc1`, the inhibition is 3.59% (inactive). `N#Cc1cccc(CSc2ncnc(N)n2)c1`: the inhibition is 3.53% (inactive). Turning to `O=c1cc(Cl)c2ccccc2n1-c1ccccc1`, the inhibition was 1.05% (inactive). Turning to `COc1cccc(C(=O)Nc2nnc(S(=O)(=O)N(C)c3ccccc3)s2)c1`, the inhibition was -1.4% (inactive). On to `Cc1[nH]c(C)c(S(=O)(=O)N2CCN(c3cccc(C(F)(F)F)c3)CC2)c1C(=O)N1CCCCC1`, for which the inhibition is 3.83% (inactive). `Cc1cccc(NC(=O)N2CCCCCC2)c1C`: the inhibition is -13.5% (inactive).

Consider `Cc1ccc(Nc2nnc(SCC(=O)c3cc4ccccc4o3)s2)cc1C`, for which the inhibition was 6.69% (inactive). Consider `COc1ccc(N2CCN(c3ccc([N+](=O)[O-])cc3Cl)CC2)cc1`, for which the inhibition is -8.52% (inactive). Regarding `Cc1ccc(C(=O)c2c(NC(=O)c3ccncc3)sc3c2CCCC3)cc1`, the inhibition was -11.4% (inactive).

As for `Cc1ccsc1/C=N/NC(=O)Cc1cc(=O)[nH][nH]1`, the inhibition was 1.38% (inactive). Regarding `Cc1nc2ccccc2n1CC(=O)N/N=C/c1cccnc1`, the inhibition was 0.09% (inactive). With `O=C(N/N=C/c1c[nH]c2ccccc12)c1ccccc1O`, the inhibition was 9.89% (inactive). Consider `CN(CC(=O)NCCN1CCOCC1)S(=O)(=O)c1ccc(F)cc1`, for which the inhibition is -0.36% (inactive). As for `O=C(Cn1c[n+](CC(=O)c2ccc([N+](=O)[O-])cc2)cn1)c1ccc([N+](=O)[O-])cc1`, the inhibition is 50.9% (active) and 63.7% (active).

The values are drawn from PubChem BioAssay AID1822 (The Scripps Research Institute Molecular Screening Center, 2009).
